Cycloheximide cs: Cycloheximide Counterscreen for Small Molecule Inhibitors of Shiga Toxin | 300,000 tested, 12% active | AID 2314, 2010 | max response, % | cell reporter, cycloheximide protein synthesis inhibition counterscreen; in the data active = max response mostly above about 13%, no sharp cut-off; inactive = mostly below about 14%; also: read at 38.3 µM for the half of the compounds with a filed dose; 0% is about no effect
HCMV antiviral: qHTS Assay for inhibitors of the human cytomegalovirus (HCMV). HFF cells, HCMV-luciferase reporter, 72 h; hits give low values. activity change, negative = inhibition, % at 57.5 µM. 410,000 tested, 4.5% active. AID 1259415, 2018; in the data active = activity change below about -60%; inconclusive = no clear call, values can overlap the other calls; inactive = above about -39%; also: % is scaled to controls: 0 for no effect and ±100 for the full control effect
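Human foreskin fibroblasts infected with luciferase-reporter HCMV at MOI 1 PFU/cell, compounds at two doses. Luciferase measured 72 h post infection; normalized to buffer-only basal and Salinomycin (10uM) controls.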
Pf growth 48h: Primary qHTS for delayed death inhibitors of the malarial parasite plastid, 48 hour incubation; AID 504832, 2011; Potency, µM (doses to about 28.7 µM), for the others: at the top dose activity change, negative = inhibition, usual class: inhibitors; 310,000 tested, 5.9% active; P. falciparum luciferase growth in erythrocytes, 48 h; also: potency is read from the fitted curve at half-maximal effect; % is scaled to controls: 0 for no effect and ±100 for the full control effect
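Cell-based growth assay: transgenic P. falciparum expressing firefly luciferase, cultured in red cells within RPMI 1640 containing 0.5% w/v Albumax, 24 mM bicarbonate and gentamycin. A drop in luciferase activity indicates inhibition.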
Pf growth 96h: Primary qHTS for delayed death inhibitors of the malarial parasite plastid, 96 hour incubation. 320,000 tested, 6.9% active. Potency, µM (top dose mostly 28.7 µM), inactives show at the top dose activity change, negative = inhibition, hits mostly inhibitors. P. falciparum luciferase reporter growth, 96 h; also: potency is read from the fitted curve at half-maximal effect; % is scaled to controls: 0 for no effect and ±100 for the full control effect
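Two-generation exposure (96 h) targets delayed-death phenotype. Reporter parasites carrying integrated firefly luciferase, in red cells at 2% hematocrit and 0.05% parasitemia final, kept at 37 C, 5% CO2; luminescence loss indicates inhibition.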
Shiga inhibitor: A qHTS for Small Molecule Inhibitors of Shiga Toxin; Vero cells, Shiga toxin protein synthesis inhibition reporter; inhibition, % at 38.7 µM; AID 2315, 2010; 290,000 tested, 9.2% active; in the data active = inhibition mostly above about 28%, no sharp cut-off; inactive = mostly below about 43%; also: 0% is about no effect
* = called active by the depositor; ? = inconclusive; · = not tested or not shown; [ ] = another dose, or the depositor's remark. Most compounds without a hit are left out; they make up all but 20% or so of the library. Unless noted, calls follow the shape of the dose curve; as a rule, active = well fitted inhibition curve with a large enough effect; inconclusive = small, poorly fitted or top-dose-only effect, or another doubt; inactive = no such curve, though single readings can be large or run the other way.

SMILES	Cycloheximide cs	HCMV antiviral	Pf growth 48h	Pf growth 96h	Shiga inhibitor
O=C1C(Cl)=C(NCCCO)C(=O)c2ccccc21	13.8*	-29.1	?	·	12.8
COCCn1c(C)cc(C(=O)COc2ccc(C)nc2[N+](=O)[O-])c1C	17.9	-93.9*	25.7%	6.0%	57.3
CCOC(=O)c1sc(=NC(=O)c2ccco2)n(C)c1C	60.1*	32.7	205.2%	147.8%	73.2*
CC(C)OC(=O)c1c(-c2ccccc2)c(-c2ccccc2)nn(C)c1=O	-3.7	-14.9	·	·	1.2
Nc1cccc2c1Cc1cc([N+](=O)[O-])ccc1-2	·	-100.6*	·	·	·
O=C(NCc1ccccc1)C(=O)NCC1OCCN1C(=O)c1ccc(Cl)cc1 (stereo unspecified)	1.4	-24.3	-20.0%	6.2%	-6.4
CCCNC(=O)COc1coc(CN2CCN(c3ccccc3F)CC2)cc1=O	11.9	7.0	2.3%	-9.0%	-1.3
CCN(CC)CCSc1nc(O)c(Cc2ccccc2)c(=O)n1-c1ccccc1	-7.8	-0.4	23.2%	-23.3%	1.4
Clc1ccc([C@H](Cn2ccnc2)OCc2csc3c(Cl)cccc23)c(Cl)c1	·	·	?	5.73µM*	·
COc1ccc(S(=O)(=O)Cc2ccc(C(=O)N3CCc4ccccc4C3)o2)cc1	5.1	-26.2	·	-28.2%	1.0
Cc1nonc1OCCNc1ccc([N+](=O)[O-])c2cccnc12	-4.8	40.0	-3.0%	?	-16.3
CCN1CCN(C(=O)Cc2ccc(C)cc2)CC1	21.9*	71.6	16.1%	13.8%	41.9
Fc1ccc(/C=C/c2nnc(-c3cccs3)o2)cc1	30.7*	2.2	175.7%	188.1%	75.1*
Cc1cc(C)c(NC(=O)C2CCN(c3cnccn3)CC2)c(C)c1	-4.3	-17.8	5.6%	13.1µM*	14.3
CCN1CCN(C(=O)c2ccc3c(c2)c(C)c(C)n3Cc2ccccc2)CC1	10.0	-17.5	?	256.7%	-4.7
Cc1ccccc1C(=O)Nc1ccccc1C(=O)OCc1cc(=O)n2ccsc2n1	·	39.5	·	·	·
COc1ccc(N2CCN(CCCNC(=O)C(=O)c3c(C)n(C)c4ccccc34)CC2)cc1	-0.3	?	?	14.7µM*	-6.8
O=C1c2ccccc2C(=O)N1Cc1cccnc1	-1.3	38.3	20.1%	172.8%	-16.1
O=S(=O)(c1ccc(NC(=S)NCc2ccncc2)cc1)N1CCCCC1	0.9	-64.7*	?	1.7%	-2.0
O=C1C2C3C=CC(CC3)C2C(=O)N1/N=C/c1ccco1 (stereo unspecified)	16.5*	-22.9	24.5%	11.3%	25.9
CCOc1ccccc1C(=O)N(Cc1cccs1)c1ccc(Cl)cc1	·	-2.6	·	·	·
COc1ccc2oc(C(=O)OCC(=O)N3C(C)CCCC3C)c(C)c2c1 (stereo unspecified)	36.7*	1.5	-17.7%	-21.0%	62.6*
Fc1ccc(C(c2nnnn2Cc2ccccc2)N2CCSCC2)cc1 (stereo unspecified)	-1.4	17.3	?	·	-14.2
COC(=O)/C=C1\S/C(=N/N=C/c2ccccc2)NC1=O	9.9	24.8	-22.7%	-11.5%	-4.1
Cc1nnsc1C(=O)N/N=C/c1c(F)cccc1Cl	7.0	?	7.6%	19.0%	-16.0
SMILES	Cycloheximide cs	HCMV antiviral	Pf growth 48h	Pf growth 96h	Shiga inhibitor
COc1ccc(Nc2ccnc(Nc3ccc(OC)cc3)n2)cc1	36.5*	0.9	?	?	72.0*
CCOC(=O)c1cc(-c2ccccc2)sc1N	36.5*	6.6	52.4%	-6.8%	58.6*
Cc1ccc(CN(C(=O)COc2ccc(Cl)c(C)c2)C2CCS(=O)(=O)C2)o1 (stereo unspecified)	·	-18.2	·	·	·
O=C(CC(CC(=O)c1ccccc1)c1ccccc1)c1ccccc1	9.5	-8.5	-7.7%	1.0%	6.9
CC(C)Cn1c(N)c(C(=O)COC(=O)Cc2cccs2)c(=O)n(C)c1=O	-2.5	-7.6	16.8%	31.5%	-6.4
Cc1ccc(OS(=O)(=O)c2ccccc2)c(/C=N/N=C2\NC(=O)C(C)S2)c1 (stereo unspecified)	12.2*	60.9	?	?	26.1
COc1ccc(OC)c(S(=O)(=O)N2Cc3ccccc3CC2C(=O)Nc2nccs2)c1 (stereo unspecified)	63.8*	119.1	103.2%	18.3%	106.5*
CCOC(=O)c1c(NC(=O)c2ccc(S(=O)(=O)N3CCC(C)CC3)cc2)sc2c1CCN(CC)C2	·	-81.8*	·	·	·
COc1cccc(NC(=O)Cn2c(=O)n(-c3ccccc3)c(=O)c3oc4ccccc4c32)c1	8.0	-67.9*	-3.0%	-57.3%	-8.0
COc1ccc(CCN(C)C(=O)/C=C/c2c(Cl)nc3ccccn23)cc1OC	14.4	24.3	11.7µM*	?	-4.9
CCOc1ccc(OCC)c(NC(=O)CN2CCC(NC(=O)c3cccc(F)c3)CC2)c1	-4.0	-30.7	?	?	10.1
O=C(Nc1ccc(Cl)cc1)c1ccc2sc([C@@H]3O[C@H](CO)[C@H](O)[C@H](O)[C@H]3O)nc2c1	·	-9.8	·	·	·
O=C(O)c1cccc(Nc2c([N+](=O)[O-])c(=O)oc3ccccc23)c1	73.4*	-37.5	16.5%	30.0%	124.9*
Cc1c(C(=O)OCC(=O)c2c(N)n(CC(C)C)c(=O)n(C)c2=O)oc2ccccc12	-2.9	-64.1*	?	-99.6%	7.4
O=C(O)c1cccc(Nc2c3ccccc3nc3ccccc23)c1	107.1*	-17.0	?	11.5%	87.4*
COC(=O)[C@H](CCSC)NC(=O)Cn1cnc2c(SC)nc(N)nc21	·	-4.7	·	·	·
COc1ccccc1NC1SC(=O)N(c2ccccc2)C1=O (stereo unspecified)	0.9	31.6	35.1%	·	1.7
O=C(c1cnn2c(C(F)(F)F)cc(-c3ccccc3)nc12)N1CCCc2ccccc21	2.3	57.3	-10.4%	·	-2.1
C/C(=N\NC(=O)c1ccccc1F)c1ccc(C#N)cc1	37.5*	-17.4	175.7%	171.6%	128.6*
NS(=O)(=O)c1ccc(N2N=C(c3ccccc3)CC2c2ccc(F)cc2)cc1 (stereo unspecified)	-3.0	4.3	11.7µM*	?	-3.5
CC(=O)Nc1cccc(NC(=O)COc2nncc3ccccc23)c1	-1.9	-16.5	24.4%	21.5%	-17.2
CC(=O)OC1CN2CCC1CC2 (stereo unspecified)	·	·	-5.0%	4.78µM*	·
O=C(NNc1ccccc1)c1ccccc1	·	16.0	·	·	·
CCOC(=O)c1ccc(NC(=O)CNC(=O)c2ccccc2)cc1	-2.1	24.8	35.6%	?	-10.9
COC(=O)c1ccc(-c2ccc(/C=N/N3C(=O)C4C5C=CC(CC5)C4C3=O)o2)cc1 (stereo unspecified)	34.5*	1.6	74.8%	4.2%	36.6
O=C(c1ccccc1F)N1CCN(c2ccccc2)CC1	-1.0	-8.2	6.5%	8.6%	-6.6
Cc1ccc(/C=C2\SC(=S)N(CCC(=O)N3CCCCC3)C2=O)cc1	-3.3	5.6	-14.4%	22.7%	-14.6
O=C(Cn1cncn1)N/N=C/c1cc([N+](=O)[O-])ccc1O	-1.0	18.4	?	?	8.0

High-throughput results (PubChem)
